# Screening results (PubChem BioAssay)
# Hits are enriched below; roughly 9.2% of the tested compounds scored in any of these assays.
# ELG1 DNA repair = ELG1-dependent DNA repair inhibition; HEK293T ELG1-luciferase reporter, luminescence, 16 h; DNA damage induced by 5-fluorouridine; Potency, µM (doses to about 46.1 µM), inactives show top-dose activity change, negative = inhibition, hits mostly inhibitors; actives 2.3% (n = 330,000); AID 504467; note: % is set by controls: 0 for no effect and ±100 for the full control effect; nearly all actives have a fitted effect of over 55% in size
#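 5-Fluorouridine DNA damage + compound/DMSO, 2,000 cells/well, 16 h, 37 °C/5% CO2. ONE-Glo, 30 min RT, luminescence. Readout = decrease in reporter signal.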
# FLuc modulator = inhibits or activates purified firefly luciferase, miR-21 counter-screen. Potency, µM (top dose mostly 57.5 µM), inactives show at the highest dose activity change, negative = inhibition, most hits filed as inhibitors. purified FLuc, Km substrates, luminescence inhibition. actives 6.9% (n = 360,000). AID 588342. P08659;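 note: plate controls were vehicle for no effect and reference inhibitor for full effect; nearly all actives have a fitted effect of over 55% in size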
# Target sequence (P08659 whole entry, looked up): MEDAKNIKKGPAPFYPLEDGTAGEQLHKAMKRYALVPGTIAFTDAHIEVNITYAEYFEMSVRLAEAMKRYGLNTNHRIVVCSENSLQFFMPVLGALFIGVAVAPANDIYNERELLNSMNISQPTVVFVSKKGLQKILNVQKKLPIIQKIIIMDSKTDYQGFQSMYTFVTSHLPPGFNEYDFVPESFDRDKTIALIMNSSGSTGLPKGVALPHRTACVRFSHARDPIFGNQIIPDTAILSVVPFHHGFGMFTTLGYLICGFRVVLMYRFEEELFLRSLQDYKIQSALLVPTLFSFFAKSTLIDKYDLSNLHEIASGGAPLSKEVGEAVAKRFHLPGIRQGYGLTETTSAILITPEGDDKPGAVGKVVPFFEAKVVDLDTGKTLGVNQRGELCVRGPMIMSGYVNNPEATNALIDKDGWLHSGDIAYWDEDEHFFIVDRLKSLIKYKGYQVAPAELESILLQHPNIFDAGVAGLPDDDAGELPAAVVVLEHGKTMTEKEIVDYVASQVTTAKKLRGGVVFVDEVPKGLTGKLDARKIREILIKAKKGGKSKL
#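 Purified P. pyralis luciferase, 10 nM final, with Km-level 10 uM D-luciferin and 10 uM ATP in 50 mM Tris acetate pH 7.5, 10 mM Mg acetate, 0.01% Tween-20, 0.05% BSA; 6-point qHTS titration about 60 µM downward; luminescence read.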
# Rab9 prom act = activates the Rab9 promoter | actives 2.8% (n = 320,000) | Huh7 Rab9 promoter-luciferase reporter, luminescence, 24 h | Potency, µM (titrated, usually from 9.22 µM), inactives show at the highest dose activation, negative = inhibition, actives largely listed as activators; note: % of control where 0% means no effect; nearly all actives have a fitted effect of over 60% in size
#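 Cells were plated at 1500 per well in reduced-serum medium with 10% FBS and left 2 h. Compound in DMSO was then added for 24 h at 37 °C. Reporter signal was read by luminescence after 10 min with luciferase detection reagent.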
# ELG1 genotoxic = induces genotoxicity in HEK293T cells with luciferase-tagged ELG1; Potency, µM (titrated, usually from 46 µM), for the others: at the top dose activity change, positive = activation, actives largely listed as activators; HEK293T ELG1-luciferase reporter, luminescence, 16 h; AID 504466; actives 1.3% (n = 330,000); note: % of control where 0% means no effect; nearly all actives have a fitted effect of over 60% in size
#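 DMSO vehicle served as control against compound-treated ELG1-luciferase HEK293T cells; exposure lasted 16 hr at 37 °C and 5% CO2, followed by ONE-Glo luminescence detection after 30 min.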
# SMN2 splice up = enhancers of SMN2 splice variant expression; AID 1458; Potency, µM (highest dose often 46.1 µM), for the others: top-dose activity change, positive = activation, most hits filed as activators; actives 2.8% (n = 210,000); HEK293 SMN2-luciferase splicing reporter, luminescence, 30-36 h; note: % of control where 0% means no effect; nearly all actives have a fitted effect of over 55% in size
#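 HEK293 cells carry an SMN2 […]–luciferase reporter in which exon 7 inclusion puts luciferase in frame. Cells were plated 10-12 h before compound addition, then incubated 30-36 h at 37C. ONE-Glo luminescence was read; sodium butyrate at 4.5 mM final served as control.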
# NPC1 promoter act = NPC1 promoter activation; Huh7 NPC1 promoter luciferase reporter, 24 h; Potency, µM (titrated, usually from 9.22 µM), inactives show at the highest dose activation, actives largely listed as activators; actives 2.4% (n = 320,000); note: % of control where 0% means no effect; nearly all actives have a fitted effect of over 60% in size
#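 In 1536-well qHTS, Huh7 cells harboring an NPC1 promoter–luciferase construct received compound for 24 h; activation was quantified by luminescence following luciferase reagent addition.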
# The depositor's hits bear a star; ? = inconclusive; / = no result given; [ ] = remark or other dose. Calls come from the whole dose curve; as a rule, active = well fitted curve in the direction sought with a large enough effect; inconclusive = small, poorly fitted or top-dose-only effect, or another doubt; inactive = no such curve, though single readings can be large; an effect the other way counts as inactive or inconclusive. Potency is the fitted concentration of half-maximal effect.
SMILES,ELG1 DNA repair,FLuc modulator,Rab9 prom act,ELG1 genotoxic,SMN2 splice up,NPC1 promoter act
Cc1ccccc1NC(=O)CNC(=O)c1ccc(C(F)(F)F)cc1,?,?,-3%,0%,12%,7%
COc1ccc(C(=O)CNc2ccccc2Br)cc1,?,7.6µM*,?,?,/,?
CC(C)(C)C(=O)CSc1ncnc2c1cnn2-c1ccccc1,?,1.2µM*,0.63µM*,?,/,0.71µM*
CC(=O)COc1ccc(-c2csnn2)cc1,?,-14%,26%,14%,/,15%
O=C(CSCc1ccco1)N1CCc2ccccc21,?,9.5µM*,3.5µM*,?,/,2.8µM*
O=C(COc1ccccc1F)N/N=C1\CCCc2ccccc21,?,15µM*,?,?,/,?
NS(=O)(=O)c1cccc(NC(=O)COC(=O)CNC(=O)c2ccc(-c3ccccc3)cc2)c1,17%,6.7µM*,0%,-1%,/,5%
O=C(Nc1cccnc1)c1ccc(Cl)c(S(=O)(=O)N2CCOCC2)c1,?,2%,6%,-5%,/,-2%
COc1ccc(C)cc1NC(=O)c1sc2ncnc(N3CCN(c4ccccn4)CC3)c2c1C,6.5µM*,-5%,-8%,-25%,/,-4%
CCn1c(C)nc2cc(C(=O)NNC(=O)Nc3ccc(Cl)cc3)ccc21,?,-3%,1.4µM*,-3%,3%,?
COC(=O)C1C(O)=C(C=Nc2ccc3ccccc3c2)C(=O)CC1(C)C (configuration not stated),?,?,0%,3%,?,0%
CC(C)c1ccc(NC(=O)CN2C(=O)C3(SCC(=O)N3c3ccc(F)cc3)c3ccccc32)cc1 (configuration not stated),/,-5%,/,/,/,/
CCn1c(SCC(=O)c2cc(C)n(C)c2C)nnc1-c1ccccc1,-4%,?,-1%,0%,-3%,-1%
CCCCOC(=O)c1cc2c(cn1)[nH]c1ccccc12,/,/,/,/,18µM*,/
COc1ccccc1C(=O)NCCC(=O)Nc1ccc(OC(F)(F)F)cc1,1%,-1%,-2%,-2%,/,-5%
O=[N+]([O-])c1ccc2nc(-c3ccncc3)[nH]c2c1,?,17µM*,28%,?,/,?
Cc1cccc(/C=C2\CCC(C3CCCC3)C2=O)c1 (configuration not stated),?,4.8µM*,21%,?,-6%,24%
Cc1cc2cc(CNC(=O)Nc3ccccc3)ccc2[nH]1,?,19µM*,?,?,?,?
Fc1ccc(-c2ccc(CNCCSc3nnnn3-c3ccccc3)o2)cc1,/,-20%,/,/,/,/
COc1cccc(/C=N/Nc2c(Cl)cncc2Cl)c1O,?,9.5µM*,28%,11%,/,?
CCOC(=O)Cc1csc(NC(=O)Nc2cccc(Cl)c2)n1,-19%,5.4µM*,-3%,0%,-40%,0%
CCOC(=O)c1cc2cc(OC)ccc2[nH]1,?,12µM*,4µM*,?,-3%,3.5µM*
COc1ccc(C(=O)NCc2ccc(-c3nc4ccccc4s3)cc2)cc1OC,?,1.3µM*,?,16µM*,-21%,16%
Cc1ccc2nc(-c3ccc(S(=O)(=O)N4CCCCC4)cc3)cn2c1,?,-20%,29%,12%,/,2%
CCOc1ccc(C2(C)CC(=O)N(C)C2=O)cc1 (configuration not stated),-3%,1%,1%,-4%,/,-7%
SMILES,ELG1 DNA repair,FLuc modulator,Rab9 prom act,ELG1 genotoxic,SMN2 splice up,NPC1 promoter act
N#Cc1c(NC(=O)CSc2nc(-c3ccccc3)cc(C(F)(F)F)n2)sc2c1CCC2,7.3µM*,0%,-7%,-3%,-19%,-4%
C=CCS/C(N)=N\N=C\c1c(O)ccc2ccccc12,?,4.8µM*,2.8µM*,?,/,0%
CC(=O)NN1C(=O)/C(=C\c2ccc(O)cc2)SC1=S,3%,17µM*,-11%,4%,/,5%
O=C(Nc1cccc(S(=O)(=O)N2CCOCC2)c1)c1cc2ccccc2o1,21%,17µM*,1%,-8%,/,1%
CCOc1cc(Cl)c(S(=O)(=O)NCCCN2CCOCC2)cc1Cl,3%,3%,-7%,-1%,/,-1%
Cc1cc(S(=O)(=O)N2CCCCC2)ccc1OCC(=O)Nc1ccccc1,-5%,-1%,4%,-15%,/,-1%
COC(=O)N/N=C/C1=C[N+](=O)c2ccccc2[N+]1=O,/,/,/,/,4%,/
O=C(Nc1ccccc1)OCCNC(=O)c1cccc(Cl)c1,-6%,21µM*,-3%,15%,-21%,6%
Cc1ccc(C(=O)NC2CCN(CC(=O)Nc3ccccc3Cl)CC2)cc1,7%,-16%,3%,4%,/,2%
O=C(Nc1ccc(S(=O)(=O)N2CCN(c3ccccc3)CC2)cc1)c1cccs1,12µM*,-2%,6%,-5%,-16%,14%
O=C(NC1CC1)c1cccc(NC(=O)c2cn3ccccc3n2)c1,?,/,3.2µM*,12%,/,?
CCN(c1ccc(C)cc1C)S(=O)(=O)c1nnc(NC(=O)c2ccc(F)cc2)s1,/,2%,/,/,/,/
CCN(CC)c1ccc(C=Nc2ccc(N(C)C)cc2)c(O)c1,?,8.5µM*,15%,13µM*,-1%,0%
O=C(CN1C(=O)CC(c2ccccc2)=Nc2ccccc21)NCc1ccccc1,-29%,3%,1%,-3%,-9%,-7%
COc1c(C(=O)Nc2nccs2)ccc2ccccc12,?,3µM*,?,?,/,1.8µM*
COC(=O)c1scc(S(=O)(=O)C(C)C)c1N/N=C(\C#N)C(=O)c1ccc(Cl)cc1,13µM*,-2%,-2%,-18%,/,-3%
Cn1cc(Cl)c(C(=O)OCC(=O)Nc2cccc(Cl)c2)n1,11%,2%,-2%,-2%,/,-4%
COc1cc(C(=O)NCCC(=O)N2CCC3(CC2)NCCc2[nH]cnc23)cc(OC)c1OC,17%,-1%,6%,-2%,/,-3%
CCS/C(N)=N/N=C/c1cc(C)ccc1O,?,0.95µM*,?,1.2µM*,11µM*,1.6µM*
COc1ccc(/C=C2\SC(=O)N(CCc3nnc(N)s3)C2=O)cc1,?,1.9µM*,1µM*,?,/,2.5µM*
CN(CC(=O)Nc1ccc(F)c(F)c1F)C(=O)C1COc2ccccc2O1 (configuration not stated),9%,/,/,2%,/,/
CN(C)CCCN(C(=O)c1ccc(S(=O)(=O)N2CCOCC2)cc1)c1nc2ccc(F)cc2s1,?,3%,-4%,7%,/,4%
